Here are results for 38 molecules from PubChem BioAssay (EPA / NIEHS).

Calls of active or inactive are those of the source. The calls were made as follows: active = hit-call score of the fitted dose curve at least 0.9, where 1 is the maximum; inactive = score below 0.9.

The first test can be described thus: ATG_NF_kB_CIS: Attagene CIS-FACTORIAL HepG2 Assay for human Nuclear Factor Kappa B (NF-kB) (AID 2282991). To be noted: HepG2 Attagene cis-factorial NF-kB reporter mRNA; actives raise or lower the signal. The method in brief:
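HepG2 cells transfected with cis-promoter-driven reporter units, so endogenous transcription factor activity is measured. Reporter mRNA quantified 24 h after dosing by RT-PCR and capillary electrophoresis, with bidirectional fitting against DMSO.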
For the molecule `O=C(O)CCCCCCCCCCC(=O)O`, the call was inactive.
As to `O=S(=O)(O)NC1CCCCC1`, the call was inactive.
Broadly, the AC50 is the concentration at which the activity in the assay is half-maximal. For the molecule `CCCC(=O)OCCC(C)CCC=C(C)C` (configuration not stated), the AC50 is 72 µM (active).
With `Nc1nc2ccc([N+](=O)[O-])cc2s1`, the call was inactive.
In the case of `C=CC(C)(C)O`, the call was inactive.
With `Cc1ccc(C(C)C)cc1O`, the call was inactive.
As to `CC(c1cc2ccccc2s1)N(O)C(N)=O` (configuration not stated), the call was inactive.
On the same count and under the same terms, then `CCCCCCCCCOC(C)=O`, with “inactive”.
For the molecule `N#Cc1nc(Cl)c(Cl)c(Cl)c1Cl`, the AC50 was 4.63 µM (active).
Consider `O=S(=O)(O)c1cccc2c(S(=O)(=O)O)cccc12`, for which the outcome was inactive.
For the molecule `Cc1ccc(C=O)s1`, the call was inactive.
With `NC(=O)c1ccccc1Cl`, the molecule was classed as inactive.
Turning to `O=C(COc1ccc(Cl)cc1)N1CCN(Cc2ccc3c(c2)OCO3)CC1`, the outcome was inactive.
Take `C=CC(=O)OCC(O)COc1ccccc1` (configuration not stated): the AC50 is 55.7 µM (active).
With `CC1(C)CCC(C)(C)c2cc(C(=O)Nc3ccc(C(=O)O)cc3)ccc21`, the result was inactive.
Regarding `C=O`, the call was inactive.

A short description of the next test: ATG_NRF2_ARE_CIS: Attagene CIS-FACTORIAL HepG2 Assay for human Nuclear Factor Erythroid 2 Related Factor 2 (NFR2) response to Antioxidant Response Elements (ARE) (AID 2282992).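 As to AC50: reporter mRNA level measured by RT-PCR and capillary electrophoresis fluorescence.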 To be noted: HepG2 Attagene ARE/NRF2 reporter, transcription factor activity; actives raise or lower the signal. The procedure, abridged: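 Endogenous transcription factor activity in human liver HepG2 cells is tracked via a cis-element-driven reporter within a multiplexed set. mRNA induction is read by RT-PCR and capillary electrophoresis after 24 h, with DMSO as baseline.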
With `CN(C)c1ccc(O)c2c1C[C@H]1C[C@H]3[C@H](N(C)C)C(=O)C(C(N)=O)=C(O)[C@@]3(O)C(=O)C1=C2O`, the result was inactive.
Take `CC(C)(Oc1ccc(CCNC(=O)c2ccc(Cl)cc2)cc1)C(=O)O`: the outcome was inactive.
On the same count and under the same terms, then `CC(O)C(C)O` (configuration not stated), with “inactive”; and `C=CCOc1nc(OCC=C)nc(OCC=C)n1`, with “inactive”.
Regarding `CCOC(=O)c1ccccc1OC`, the outcome was inactive.
Take `C=CC[N+](C)(C)CC=C`: the outcome was inactive.
`CC(C)(C)C(=O)c1ccccc1`: the outcome was inactive.
For `OCCOc1cccc(OCCO)c1`, the molecule was classed as inactive.
With `CC1=CC(=O)NS(=O)(=O)O1`, the molecule was classed as inactive.
Turning to `Cc1ccc(C(=O)O)o1`, the molecule was called inactive.
Turning to `C#C[C@]1(O)CC[C@H]2[C@@H]3CCC4=Cc5oncc5C[C@]4(C)[C@H]3CC[C@@]21C`, the molecule was called inactive.
With `CC1CCC(C(C)CS)CC1S` (configuration not stated), the AC50 was 33.4 µM (active).
With `O=[N+]([O-])c1ccc(C=Cc2ccc([N+](=O)[O-])cc2S(=O)(=O)O)c(S(=O)(=O)O)c1`, the call was inactive.
In the case of `Cc1c(N(C)C)c(=O)n(-c2ccccc2)n1C`, the result was inactive.
Still for that read-out and setting: with `COCCOCCOCCOCCOCCO` the entry was “inactive”; with `O=C1NC(=O)c2ccccc21`, “inactive”.
In the case of `O=c1oc(=O)c2cc3c(=O)oc(=O)c3cc12`, the call was inactive.
`Nc1cc(N)cc(C(=O)O)c1`: the molecule was classed as inactive.
`C=CC(=O)OCCOCCOCC`: the AC50 was 26 µM (active).
The same measure, in the same setting: with `CCCCCCCCCCCCOCCO` the figure was 54 µM (active); with `CC(=O)O[C@]1(C(C)=O)CC[C@H]2[C@@H]3C[C@H](C)C4=CC(=O)CC[C@]4(C)[C@H]3CC[C@@]21C`, 65.1 µM (active).
Take `O=C(O)C[C@H](O)C[C@H](O)/C=C/c1c(C2CC2)nc2ccccc2c1-c1ccc(F)cc1`: the call was inactive.
For `O=C(O)CCCCCCCCCCC(=O)O`, the call was inactive.
`O=S(=O)(O)NC1CCCCC1`: the result was inactive.
As for `CCCC(=O)OCCC(C)CCC=C(C)C` (configuration not stated), the AC50 is 78.7 µM (active).
Regarding `Nc1nc2ccc([N+](=O)[O-])cc2s1`, the AC50 was 56.5 µM (active).
Regarding `C=CC(C)(C)O`, the result was inactive.
On to `Cc1ccc(C(C)C)cc1O`, for which the call was inactive.
Take `CC(c1cc2ccccc2s1)N(O)C(N)=O` (configuration not stated): the call was inactive.
Take `CCCCCCCCCOC(C)=O`: the outcome was inactive.
Take `N#Cc1nc(Cl)c(Cl)c(Cl)c1Cl`: the AC50 is 0.885 µM (active).
Regarding `O=S(=O)(O)c1cccc2c(S(=O)(=O)O)cccc12`, the molecule was classed as inactive.
On the same count and under the same terms, with `Cc1ccc(C=O)s1` the entry was “inactive”.
Consider `NC(=O)c1ccccc1Cl`, for which the half-maximal activity concentration (AC50) is 25.8 µM (active).
`O=C(COc1ccc(Cl)cc1)N1CCN(Cc2ccc3c(c2)OCO3)CC1`: the AC50 is 100 µM (active).
As to `C=CC(=O)OCC(O)COc1ccccc1` (configuration not stated), the AC50 is 26.2 µM (active).
For `CC1(C)CCC(C)(C)c2cc(C(=O)Nc3ccc(C(=O)O)cc3)ccc21`, the molecule was classed as inactive.
As to `C=O`, the molecule was classed as inactive.

A further test can be described thus: ATG_Oct_MLP_CIS: Attagene CIS-FACTORIAL HepG2 Assay for human Octamer-Binding Transcription Factor (Oct) (AID 2282993). Conditions: HepG2 Attagene cis-factorial Oct reporter, mRNA; actives raise or lower the signal. The method in brief: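 Read-out: reporter mRNA via RT-PCR plus capillary electrophoresis of 6-FAM-labelled fragments. Transiently transfected HepG2, 24 h exposure, endogenous TF activity on cis elements. Gain or loss of signal fitted relative to DMSO.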
For the molecule `CN(C)c1ccc(O)c2c1C[C@H]1C[C@H]3[C@H](N(C)C)C(=O)C(C(N)=O)=C(O)[C@@]3(O)C(=O)C1=C2O`, the result was inactive.
As for `CC(C)(Oc1ccc(CCNC(=O)c2ccc(Cl)cc2)cc1)C(=O)O`, the outcome was inactive.
As to `CCOC(=O)c1ccccc1OC`, the outcome was inactive.
With `C=CC[N+](C)(C)CC=C`, the outcome was inactive.
Consider `OCCOc1cccc(OCCO)c1`, for which the result was inactive.
On the same count and under the same terms, with `CC1=CC(=O)NS(=O)(=O)O1` the entry was “inactive”.
The same measure, in the same setting: with `Cc1ccc(C(=O)O)o1` the entry was “inactive”; with `O=[N+]([O-])c1ccc(C=Cc2ccc([N+](=O)[O-])cc2S(=O)(=O)O)c(S(=O)(=O)O)c1`, “inactive”.
`Cc1c(N(C)C)c(=O)n(-c2ccccc2)n1C`: the molecule was classed as inactive.
On to `COCCOCCOCCOCCOCCO`, for which the molecule was called inactive.
`O=C1NC(=O)c2ccccc21`: the outcome was inactive.
Still for that read-out and setting: then `O=c1oc(=O)c2cc3c(=O)oc(=O)c3cc12`, with “inactive”.
With `Nc1cc(N)cc(C(=O)O)c1`, the outcome was inactive.
With `C=CC(=O)OCCOCCOCC`, the molecule was classed as inactive.
Regarding `CCCCCCCCCCCCOCCO`, the AC50 was 56.5 µM (active).
As for `O=C(O)CCCCCCCCCCC(=O)O`, the molecule was classed as inactive.
As to `O=S(=O)(O)NC1CCCCC1`, the result was inactive.
As to `CCCC(=O)OCCC(C)CCC=C(C)C` (configuration not stated), the AC50 is 100 µM (active).
Turning to `Nc1nc2ccc([N+](=O)[O-])cc2s1`, the call was inactive.
As for `C=CC(C)(C)O`, the call was inactive.
For the molecule `Cc1ccc(C(C)C)cc1O`, the molecule was classed as inactive.
Take `CC(c1cc2ccccc2s1)N(O)C(N)=O` (configuration not stated): the result was inactive.
With `CCCCCCCCCOC(C)=O`, the outcome was inactive.
As for `N#Cc1nc(Cl)c(Cl)c(Cl)c1Cl`, the AC50 was 2.54 µM (active).
For the molecule `Cc1ccc(C=O)s1`, the molecule was classed as inactive.
On to `O=C(COc1ccc(Cl)cc1)N1CCN(Cc2ccc3c(c2)OCO3)CC1`, for which the result was inactive.
In the case of `C=CC(=O)OCC(O)COc1ccccc1` (configuration not stated), the molecule was called inactive.
Turning to `C=O`, the molecule was called inactive.
